The source of these data is PubChem BioAssay (NCI).

SMILES strings stand for the structures. The panel holds about 83,000 compounds, 20% with a hit somewhere; the sample as a whole holds those more often.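 Single-dose data. Exposure time 48 hours. Values below 10 considered active.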 The source made the active and inactive calls.

The subject of this assay is UO-31 renal. The assay is described as follows: NCI-60 one-dose screen, 48 h (100 = growth as untreated, 0 = no growth, -100 = all killed). The following applies: 10 µM unless noted. The protocol: Growth inhibition of the UO-31 human tumor cell line is measured as a screen for anti-cancer activity. Cells are grown in 96 well plates and exposed to the test compound for 48 hours. Compounds are tested at a single concentration, which is 10^-5 M for most compounds. The reported endpoint is percent growth (GI% or GIPRCNT), where numbers from 0 - 100% represent growth inhibition, and numbers from -100% - 0 represent cell death. For example, a value of 40 represents 60% growth inhibition. A value of 0 means no net growth occurred over the course of the experiment. A value of -40 indicates 40% of cells at the beginning of the experiment died by the end of the experiment. A value of -100 means all cells are dead at the end of the experiment.
NCI-60 Human Tumor Cell Lines Screen was performed using the standard one-dose NCI protocol, which is described in more detail at https://dtp.cancer.gov/discovery_development/nci-60/default.htm.
Compounds with GIPRCNT values below 10 were considered active. Activity score was based on GIPRCNT using the following formula: […]
Score is 0 for GIPRCNT values of 100 or above, 50 for GIPRCNT values of 0, and 100 for GIPRCNT values of -100.
As to `Cc1sc2c(c1C)c(=O)nc1c(-c3nc4ccccc4s3)n[nH]n12`, the growth is 73.7% (inactive). Consider `CC(=O)C1=C(C)NC(SCc2nnc(-c3ccc(C)cc3)o2)=NC1c1ccc(F)cc1` (stereo not given), for which the growth was 83.6% (inactive). In the case of `CO/C=C/C(=O)c1cc2cnc3c(=N)cc(NC(=O)C(C)C)c([nH]1)c23` it was -20.1% (active). In the case of `COc1ccc(-c2ccc3ncc4c(c3c2)n(-c2ccc(N3CCNCC3)c(C(F)(F)F)c2)c(=O)n4C)cn1` it was -90.9% (active); in that of `CC[C@@H]1C(=O)N(C)c2cnc(Nc3ccc(C(=O)NC4CCN(C)CC4)cc3OC)nc2N1C1CCCC1`, 13.4% (inactive). With `O=C1NC(=O)/C(=C/c2ccc3nccc(-c4ccncc4)c3c2)S1` the figure was -37.7% (active); with `Clc1ccc(C(Cn2ccnc2)OCc2ccsc2Cl)c(Cl)c1` (stereo not given), 25.8% (inactive). As to `CC[C@H](CO)Nc1nc(NCc2ccccc2)c2ncn(C(C)C)c2n1`, the growth is 55.4% (inactive). In the case of `C#Cc1cccc(Nc2ncnc3cc(OC)c(OCCCCCCC(=O)NO)cc23)c1` it was -16.8% (active); in that of `CCN(CC)CCNc1ccc(N=Nc2cnc3ccccc3c2)c2ccccc12`, -94.2% (active); in that of `c1cn2cc(-c3ccc4cn[nH]c4c3)nc(Nc3ccc(N4CCOCC4)cc3)c2n1`, 65.1% (inactive). With `CCCCCCCC(=O)SCC/C=C/[C@@H]1CC(=O)NCc2cccc(n2)C2=N[C@@](C)(CS2)C(=O)N[C@@H](C(C)C)C(=O)N1`, the growth was 50.8% (inactive). In the case of `COC(=O)c1ccc2c(C(=Nc3ccc(N(C)C(=O)CN4CCN(C)CC4)cc3)c3ccccc3)c(O)[nH]c2c1` it was 9.57% (active). In the case of `NC(=O)Nc1cc(-c2cccc(F)c2)sc1C(=O)N[C@H]1CCCNC1` it was -95.4% (active). In the case of `CCCS(=O)(=O)Nc1ccc(F)c(C(=O)c2c[nH]c3ncc(-c4ccc(Cl)cc4)cc23)c1F` it was 19.5% (inactive); in that of `O=C1CC(c2ccc3c(c2)OCO3)c2ncn(-c3ccc(Cl)cc3)c2N1` (stereo not given), 61.3% (inactive).

As to `Cc1cccc(Cl)c1NC(=O)c1cnc(Nc2cc(N3CCOCC3)cc(S(C)(=O)=O)c2)s1`, the growth was 2.76% (active).

Take `CN(N)c1nc2sc3c(c2c(=O)[nH]1)CCCC3`: the growth is 72.9% (inactive). With `Cc1cc(Nc2ncc(Cl)c(Nc3ccccc3S(=O)(=O)C(C)C)n2)c(OC(C)C)cc1C1CCNCC1` the figure was -96.4% (active); with `COc1cc2ncnc(Nc3ccc(O)cc3)c2cc1OC`, 36.8% (inactive); with `CC(=Nc1ccccc1)C1=C(O)C(Cc2ccccc2)NC1=O` (stereo not given), 43.6% (inactive). In the case of `Cc1ccc(-[n+]2c3cc(N)c(C)cc3nc3cc(C)c(Nc4ccccc4)cc32)cc1` it was -86.8% (active). In the case of `CCOC(=O)c1sc(NC(=O)COc2ccc(/C=C3\Cc4ccc(Cl)cc4C3=O)cc2)nc1C`, the growth was -77.3% (active).

As for `CCOc1cccc(/C=N/NC(=O)c2ccccc2Nc2ccnc(C(F)(F)F)c2)c1O`, the growth was -15.1% (active). On to `N#Cc1c(-c2ccc(C(F)(F)F)cc2)cc(NCC2CCS(=O)(=O)CC2)n2c1nc1ccccc12`, for which the growth is 56.2% (inactive). With `CCOc1cc2ncc(C#N)c(Nc3ccc(OCc4ccccn4)c(Cl)c3)c2cc1NC(=O)/C=C/CN(C)C` the figure was -85% (active); with `CNC(=O)c1cc(Oc2ccc3nc(NC(=O)Nc4ccc(Cl)c(C(F)(F)F)c4)sc3c2)ccn1`, -7.14% (active); with `CCc1cc2c(cc1N1CCC(N3CCOCC3)CC1)C(C)(C)c1[nH]c3cc(C#N)ccc3c1C2=O`, -67.2% (active).

On to `C=CC(=O)Nc1cc(Nc2nccc(-c3cn(C)c4ccccc34)n2)c(OC)cc1N(C)CCN(C)C`, for which the growth is -83.2% (active). In the case of `CN1C/C=C\CCOc2cccc(c2)-c2ccnc(n2)Nc2cccc(c2)C1` it was -79.3% (active).

Regarding `CC1(C=O)NC(=O)NC1=O` (stereo not given), the growth was 96% (inactive). In the case of `C[C@@H]1COC(Nc2ccc3ncnc(Nc4ccc(OCc5nccs5)c(Cl)c4)c3c2)=N1` it was 18.7% (inactive). With `CC/C=C\C[C@H]1C/C=C2/C(=O)C=C[C@@H]2C/C=C\CCCC(=O)O1` the figure was -90.3% (active). With `Cc1ccc(N=C2CSc3nnc(-c4csc5c4CCCC5)n3N2)cc1`, the growth is 57.9% (inactive). With `O=C(Cc1ccc(/C=C/C(=O)c2ncc[nH]2)cc1)Nc1ccc(S(F)(F)(F)(F)F)cc1` the figure was 60.7% (inactive); with `COC(=O)[C@@H](NC(=O)[C@@H](OC)[C@@H]1Cc2cc3cc(OC4CC(OC5CC(O)C(O)C(C)O5)C(O)C(C)O4)c(C)c(O)c3c(O)c2C(=O)[C@H]1OC1CC(OC2CC(OC3CC(C)(O)C(O)C(C)O3)C(O)C(C)O2)C(O)C(C)O1)C(C)C` (stereo not given in full), 7.39% (active); with `Ic1ccccc1-c1ccccc1`, 85.5% (inactive).

In the case of `COc1cnc2c(c1)C(=O)c1c-2n(CCCn2ccnc2)c(=O)c2cc(Cl)ccc12`, the growth was -0.232% (active). On to `O=C(Cn1ccc2ccccc21)Nc1ccc(-c2nc3ccccc3s2)cc1`, for which the growth was 92.4% (inactive). With `Cc1cc(-c2cc(OC(=O)c3ccccc3)ccc2Cl)cc2nnc(Nc3ccc(OCCN4CCCC4)cc3)nc12` the figure was 73.9% (inactive).
